Data published in PubChem BioAssay (NCATS).
Results filed as inconclusive are left out. The source made the active and inactive calls. The call rests on the fitted dose curve; in most records, active means well fitted inhibition curve with a large enough effect; inconclusive means small, poorly fitted or top-dose-only effect; inactive means flat fitted curve, though single readings scatter.

How the values were obtained:
Assay in all cases: qHTS profiling for inhibitors of Plasmodium falciparum proliferation (AID 504749); further: nearly all actives have a fitted effect of over 60% in size
Details in all cases: P. falciparum in erythrocytes, SYBR Green DNA, 72 h; series mostly up to 28.7 µM
CP260 = tested on: CP260
In short: (§1)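 SYBR Green fluorescence of parasite DNA, read after lysis and overnight dark incubation, measured growth over 72 h in erythrocyte culture at 0.3% parasitemia and 2.5% hematocrit. Data normalised to DMSO and 0.29 uM artemisinin, with plate-drift correction.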

CP262 = tested on: CP262
In short: as §1

CP265 = tested on: CP265
In short: as §1

CP266 = tested on: CP266
In short: as §1

CP268 = tested on: CP268
In short: as §1

CP269 = tested on: CP269
In short: as §1

CP286 = tested on: CP286
In short: as §1

CP291 = tested on: CP291
In short: as §1

CP297 = tested on: CP297
In short: as §1

CP305 = tested on: CP305
In short: as §1

CP315 = tested on: CP315
In short: as §1

CP325 = tested on: CP325
In short: as §1

CP329 = tested on: CP329
In short: as §1

CP335 = tested on: CP335
In short: as §1

DFO2036 = tested on: DFO2036
In short: as §1

DIV14 = tested on: DIV14
In short: as §1

DIV17 = tested on: DIV17
In short: as §1

DIV30 = tested on: DIV30
In short: as §1

Dd2 = tested on: Dd2
In short: as §1

ECU = tested on: ECU
In short: as §1

Measured: Potency

O=S(=O)(O)c1cc(O)ccc1O
inactive: all assays above

COc1ccc(OC)c(C(O)C(C)N)c1 (stereo not given)
inactive: all assays above

c1ccc2sc(SNC3CCCCC3)nc2c1
inactive: all assays above

CCC1(C)CC(=O)NC(=O)C1
inactive: all assays above

CCCCNCC(O)c1ccc(O)cc1 (stereo not given)
inactive: all assays above

CNC(=O)OCC[N+](C)(C)C
inactive: all assays above

CC(C)(O)C1C2OC(=O)C1C1(O)CC3OC34C(=O)OC2C14C (stereo not given)
inactive: all assays above

O=C(O)C(Cl)(Cl)Cl
inactive: all assays above

O[C@H]1[C@H]2[C@H](O)CCCN2C[C@H]1O
inactive: all assays above

O=CC=O
inactive: all assays above

CCC(N)Cc1c[nH]c2ccccc12 (stereo not given)
inactive: all assays above

C#CC(C)(O)CC (stereo not given)
inactive: all assays above

ClC=C(Cl)Cl
inactive: all assays above

CCCC(C)(COC(N)=O)COC(=O)NC1CC1 (stereo not given)
inactive: all assays above

O=C1CCCCC1CN1CCCCC1 (stereo not given)
inactive: all assays above
